Values joined by “and” are separate entries in the source; they are usually repeats but may differ in a detail not shown here. Equal entries are not always repeated. In all, about 290,000 compounds went through this assay and about 260 (0.09%) were called active. This is one part of a sample in which actives are shown more often than they occur. Results with a measured potency or affinity are listed apart. Values without a mark were called inactive. No stated cut-off is given here; in the data, active means inhibition above about 50%; inactive means the rest.

In general, inhibition refers to the relative decrease from the control value, in per cent.

Kappa-type opioid receptor (Homo sapiens), sequence (P41145 whole entry, looked up): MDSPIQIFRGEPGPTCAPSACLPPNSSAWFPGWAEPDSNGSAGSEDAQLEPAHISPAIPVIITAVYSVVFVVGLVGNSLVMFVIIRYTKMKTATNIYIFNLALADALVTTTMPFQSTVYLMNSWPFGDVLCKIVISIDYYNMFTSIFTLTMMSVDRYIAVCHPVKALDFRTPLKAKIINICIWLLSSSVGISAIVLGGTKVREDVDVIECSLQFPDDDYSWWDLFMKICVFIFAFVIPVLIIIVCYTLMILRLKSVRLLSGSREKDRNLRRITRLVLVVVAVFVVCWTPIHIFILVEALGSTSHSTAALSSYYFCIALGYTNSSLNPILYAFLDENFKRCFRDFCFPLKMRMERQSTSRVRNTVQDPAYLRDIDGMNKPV

This assay has as its target Kappa-type opioid receptor (Homo sapiens) (UniProt P41145). The experiment in a line: KOR antagonists, beta-arrestin recruitment, cell-based, luminescence, uHTS (AID 1778). As to conditions: antagonist mode, active compounds read high; at 10 µM unless noted. In general terms: Arrestin recruitment assays detect the binding of arrestin to an activated receptor.
Consider `CC/C(C)=N/Oc1nc(C)cc(C)n1`, for which the inhibition is -35.7%.

As to `Cc1ccc(Nc2cc(C)nn2-c2nc(C)cc(C)n2)cc1`, the inhibition is 2%.

As to `O=C(CC1C(=O)NCCN1Cc1ccccc1C(F)(F)F)NCCc1ccccn1` (stereo not drawn), the inhibition is -9.9% [at 20 µM].

As for `Cc1ccc(N=Nc2ccc3ccccc3c2O)cc1`, the inhibition was 15.6% [at 20 µM].

Take `COc1cc(/C=C/c2ccc3cccc(O)c3n2)cc(Br)c1OC`: the inhibition was -20%.

Take `COC(=O)C1c2ccccc2-c2ccccc21`: the inhibition was -7.3%.

With `O=C(NCc1ccccn1)C(=O)NN=C1CCCCCCCCCCC1`, the inhibition is -9.2% [at 20 µM].

Turning to `Cc1nc2scc(-c3ccccc3)c2c(=O)n1N`, the inhibition was -2.3%.

With `O=C(Oc1ccc(Cl)c2cccnc12)c1cccc([N+](=O)[O-])c1`, the inhibition is -2.7%.

As for `c1cncc(-c2cn(C[C@H]3CC[C@@H]([C@@H]4CC[C@H](Cn5cc(-c6cccnc6)nn5)O4)O3)nn2)c1`, the inhibition is -10.8% [at 20 µM].

With `O=C(CO/N=C1\CCCc2nonc21)Nc1ccc(Br)cc1`, the inhibition was 24.7%.

With `Cc1c(NCc2cc(Cl)cc(Cl)c2O)c(=O)n(-c2ccccc2)n1C`, the inhibition is 22.8%.

Turning to `NC(=S)N=Nc1c(O)[nH]c2ccccc12`, the inhibition is 18.5%.

Regarding `Cc1nn(-c2ccc(N3CCCCC3)nn2)c(C)c1CCC(=O)Nc1ccc(F)c(F)c1`, the inhibition is -31.5%.

Take `Cc1cccc(N=Nc2ccc(O)c3ncccc23)c1`: the inhibition was 45.9%.

As for `O=C(Nc1ccc(N2CCOCC2)c([N+](=O)[O-])c1)c1ccco1`, the inhibition was 11.4%.

For `CCCCOc1ccc(C(=O)NNC(=S)NC(=O)CC)cc1`, the inhibition was 26.3%.

As for `C(=C\c1ccccc1)/CSc1ccccn1`, the inhibition was -4.7%.

Turning to `CCC(=O)NC1CC2CCCC(C1)N2Cc1ccc(C)cc1` (stereo not drawn), the inhibition was 2.1%.

Take `COc1cc(Br)cc(-c2nc3c(c(=O)[nH]c(=O)n3Cc3ccccc3)n2C)c1O`: the inhibition was 7.6%.

Regarding `CCC(C(=O)NCc1cccs1)n1nc(C)n2c(cc3occc32)c1=O` (stereo not drawn), the inhibition is -9.9%.

For the compound `O=C(Nc1cccnc1)c1ccccc1Cl`, the inhibition is 21.5% [at 20 µM].

Take `COc1ccc(C)cc1NC(=O)C(Sc1nnc(Nc2cc(C)ccc2OC)s1)c1ccccc1` (stereo not drawn): the inhibition was -5.6%.

In the case of `O=C(Nc1ccnc(-c2cccnc2)n1)c1ccc(Cl)cc1`, the inhibition is -18.4%.

For `Cc1csc(NC(=O)CCCc2cccs2)n1`, the inhibition is 1.1%.

Regarding `CCOC(=O)c1c(N)sc(C(O)(C(F)(F)F)C(F)(F)F)c1-c1ccc(F)cc1`, the inhibition is -27.6%.

Turning to `O=[N+]([O-])c1c(Nc2ccccc2O)ccc2nonc12`, the inhibition was 35.9%.

As to `O=C(CN1CCN(c2ccc(F)cc2)CC1)OCc1ccccc1`, the inhibition was 21.3%.

`COc1ccc(N2CCN(CCCNC(=O)C(=O)c3c(C)[nH]c4ccccc34)CC2)cc1`: the inhibition is 15.4%.

`Cc1ccnc(NC(=O)c2sc3cc(Cl)ccc3c2Cl)c1`: the inhibition was 9.3%.

As for `Cc1cccc(C)c1NC(=O)C(c1cccs1)N(Cc1ccco1)C(=O)Cn1nnc2ccccc21` (stereo not drawn), the inhibition is 53.4% (active).

As to `Cc1ccc(C(=O)CC(=O)c2ccccc2)cc1`, the inhibition was -30.1% [at 20 µM].

Take `COc1cccc(-n2nc(C#N)c(Cl)cc2=O)c1`: the inhibition was 32.8%.

Turning to `COc1ccc(C(=O)/C=C/C(=O)N(CC(=O)NC2CCCCC2)Cc2ccc(F)cc2)c(O)c1`, the inhibition is 33.1%.

Consider `COc1ccc(N(CC(=O)Nc2ccc(S(=O)(=O)N3CCOCC3)cc2)S(=O)(=O)c2ccccc2)cc1`, for which the inhibition was -0.6%.

Consider `CCOC(=O)c1nn(-c2ccccc2C)c2nc(CC(C)C)c(C#N)c(=O)n12`, for which the inhibition was -35.8%.

For `O=C(Nc1nnc(-c2ccco2)o1)c1ccc2ccccc2c1`, the inhibition is 89.7% (active).

As to `Clc1ccc(SCc2cn3cccnc3n2)cc1`, the inhibition was -15.8%.

Regarding `N=C1SC(c2ccccc2)C(=O)N1c1ncc(Cc2ccccc2)s1` (stereo not drawn), the inhibition is 1.3%.

Consider `COc1ccc(-c2cc(C(=O)N/N=C/c3cccnc3)c3cc(C)cc(C)c3n2)cc1`, for which the inhibition was 1.8%.

Take `O=C1COc2ccc(S(=O)(=O)NCc3ccc(Cl)cc3)cc2N1`: the inhibition is -23.4%.

For `O=C(O)c1cccc(Nc2cc(Cl)c3nonc3c2[N+](=O)[O-])c1`, the inhibition was 4.3%.

Turning to `O=C(O)CCC(=O)N1N=C(c2cccs2)CC1c1cccc([N+](=O)[O-])c1` (stereo not drawn), the inhibition is -24.4% [at 20 µM].

As for `Cn1cnnc1SCC(=O)Nc1ccc(OC(F)F)cc1`, the inhibition was -3.3%.

Consider `CCOC(=O)Cc1[nH]nc2c1C(Cc1ccccc1)C(C#N)=C(N)O2` (stereo not drawn), for which the inhibition was -4.1%.

Take `Cc1cccc(NS(=O)(=O)c2ccccc2)n1`: the inhibition is 12.4%.

Regarding `CCc1cc2c(=O)[nH]c(Cc3ccccc3)nc2s1`, the inhibition was -15.3%.

Consider `CN1/C(=C\C=C2/SC(=S)N(CC(=O)O)C2=O)C(C)(C)c2ccccc21`, for which the inhibition was 77.1% [at 20 µM] (active).

In the case of `Cc1ccc(Cc2cnc(N3C(=N)SC(C)C3=O)s2)cc1` (stereo not drawn), the inhibition is 88.5% (active).

As to `COc1ccc(C(=O)/C=C/C(=O)N(CC(=O)NC2CCCCC2)Cc2cccs2)c(O)c1`, the inhibition is 26.6%.

As to `O=C(Cc1cccs1)Nc1ccccc1C(=O)O`, the inhibition is 27.3%.

For `O=C(N/N=C(\c1ccccc1)c1cccnc1)c1cc(O)ccc1O`, the inhibition is -0.3%.

On to `C/C(=N/NC(=O)c1cc2ccccc2cc1O)c1ccco1`, for which the inhibition was 17%.

In the case of `COc1ccc(N)c2c1C(=O)c1ccccc1C2=O`, the inhibition was 20.4%.

Turning to `O=[N+]([O-])c1ccc(Sc2cccc[n+]2[O-])c2nonc12`, the inhibition was 93% (active).

Take `O=C(Nc1ccccc1)c1ccc(Nc2c([N+](=O)[O-])cc([N+](=O)[O-])c3ccccc23)cc1`: the inhibition is 20.1%.

As for `CCOc1cc(/C=C2\SC(=N)N(c3nccs3)C2=O)ccc1OCCN1CCOCC1`, the inhibition is -3.5%.

As to `Cc1nc(SCC(=O)N2CCOCC2)c2c(C)c(C)sc2n1`, the inhibition was -32.1%.

As for `Cc1cc(C(C)(C)C)oc1C(=O)N(CC(=O)NC1CCCC1)Cc1ccccc1Cl`, the inhibition is 0.8%.

On to `Cc1cc(C(=O)Nc2nc(-c3ccccn3)cs2)ccc1[N+](=O)[O-]`, for which the inhibition is 22.6%.

Consider `CNC(=O)CSc1nc2ccccc2c(=O)n1-c1cc(OC)ccc1OC`, for which the inhibition is 0.7%.

For `Cc1ccc(NS(=O)(=O)c2cccc3cccnc23)c(Br)c1`, the inhibition is -14.5%.

With `Cc1ccc(-c2cc(C(=O)Nc3cc(C)ccc3C)[nH]n2)c(O)c1`, the inhibition is 9.1%.

Take `COc1ccc(OC)c(NC(=O)Nc2ccc3c(c2)OCO3)c1`: the inhibition was -10.5%.

`CCO/C(=C/c1sc2ccc(OC)cc2[n+]1CCCS(=O)(=O)[O-])CC`: the inhibition was 2.7%.

Regarding `C/C(=N\NC(=O)c1ccc(F)cc1)c1ccccn1`, the inhibition was 86.6% (active).

Turning to `O=C(OCCCOc1ccc(F)cc1)c1ccc(O)cc1O`, the inhibition was -20.5%.

For `CCc1nnc(NC(=O)c2ccc3ccccc3n2)s1`, the inhibition is 0.1%.

As to `COc1ccc(C2=NN(C(=O)c3cccs3)C(c3ccccc3OC)C2)cc1OC` (stereo not drawn), the inhibition is 3.2%.

For the compound `CC1CCN(C(=O)COc2ccc3ccccc3c2Br)CC1`, the inhibition is -12.2%.

`CCN(CC)c1cc(NCCO)c([N+](=O)[O-])c2nonc12`: the inhibition was -13.9%.

Regarding `C=CCn1c(O)c(N=NC(=S)Nc2ccc(OC)cc2)c2ccccc21`, the inhibition was 44.9%.

For `CC(/C=C\c1cccnc1)=C/C(=O)O`, the inhibition was -0.4% and 17.9%.

`O=C(Nc1ccc(S(=O)(=O)Nc2ncccn2)cc1)c1ccc(S(=O)(=O)N2CCCC2)cc1`: the inhibition was 34.1%.

Consider `Cc1ccc(-c2nc(N/N=C/c3ccncc3)c3ccccc3n2)cc1`, for which the inhibition was 2.4%.

On to `Nc1n[nH]c2cc(=O)n(-c3ccc(Cl)cc3)nc12`, for which the inhibition was -68.5% [at 20 µM].

`Cc1cc(C)n2nc(SCC(=O)NC3CCCCC3)nc2n1`: the inhibition is -29.2%.

As for `CCN(CC)S(=O)(=O)c1cc(OC)ccc1N=Nc1ccc(O)c2ncccc12`, the inhibition was -5.1%.

These data come from PubChem BioAssay AID1778 (Sanford-Burnham Center for Chemical Genomics, 2009).
